The panel holds about 83,000 compounds, 20% with a hit somewhere; the sample as a whole holds those more often.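 Negative percent growth values reflect cell death: -40 means 40% of the cells present at the start died, and -100 means all died.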 Unmarked numbers belong to inactive results. Active and inactive are the calls of the source. How the source made its calls: active means growth percent below 10; inactive means the rest.

Holding throughout (experiment): NCI-60 one-dose screen, 48 h (100 = growth as untreated, 0 = no growth, -100 = all killed)
Holding throughout (settings): 10 µM unless noted

The test system of assay [1] is SR leukemia.
Assay [2] deals with RPMI-8226 leukemia.
Assay [3] concerns OVCAR-8 ovarian.
In assay [4] the test system is OVCAR-5 ovarian.
Assay [5] has as its system OVCAR-4 ovarian.
In assay [6] the test system is SK-OV-3 ovarian.
Assay [7] deals with IGROV1 ovarian.
For assay [8], the system named is OVCAR-3 ovarian.
Assay [9] has as its system HS 578T breast.
The subject of assay [10] is NCI/ADR-RES ovarian.

Regarding `COc1cccc(-c2nn(-c3ccccc3)cc2-c2ccnc(NCCCNS(=O)(=O)c3ccc(C(F)(F)F)cc3)c2)c1`, the growth in [1] is -13.1% (active); in assay [2], 13.3%; in assay [3], 30.7%; in assay [4], 50.1%; in assay [5], 33.5%; in assay [6], 37.7%. Moreover, the growth was 39.6% in assay [7], 36% in [8], 38.7% in assay [9] and 22.8% in assay [10].

Take `CCOC(=O)N1CCN(CCCCOc2ccc(C(C)(C)CC)cc2)CC1`: the growth in assay [1] is 90.3%; in [2], 84.4%; in [3], 103%; in [4], 106%; in [5] it was 93.8%; in assay [6], 104%. Moreover, the growth is 110% in assay [7], 103% in assay [8], 108% in assay [9] and 88.2% in assay [10].

In the case of `Nc1nc2c(c(=O)[nH]1)C(c1ccc3c(c1)OCO3)C=C(C(=O)O)N2` (stereo not given), the growth in assay [1] was 103%; in [2], 129%; in [3] it was 106%; in assay [4], 114%; in assay [5], 103%; in assay [6], 118%. The growth is 111% in assay [7], 123% in assay [8], 106% in assay [9] and 109% in assay [10].

Consider `O=c1[nH]c2c3ccncc3cc(-c3cccc(Cl)c3)c2c2cnccc12`, for which the growth was 14.3% in assay [1]; 27.1% in assay [2]; 40.2% in [3]; 67.9% in assay [4]; -8.25% (active) in [5]; 51.9% in assay [6]. Also, the growth is 70.9% in assay [7], -22.8% (active) in [8], 5.48% (active) in [9] and 50.3% in assay [10].

For `N=c1c(S(=O)(=O)c2ccccc2)cc2c(=O)n3ccccc3nc2n1C1CCCC1`, the growth was 82.4% in assay [1]; 92.9% in assay [2]; 88.3% in assay [3]; 103% in [4]; 95.5% in assay [5]; 104% in [6]. The growth was 97% in [7], 93.9% in [8], 95.6% in assay [9] and 87.4% in assay [10].

With `CCCCC[C@H]1C/C=C2/C(=O)C(Cl)=C[C@@H]2C/C=C\CCCC(=O)O[C@@H](CCCCC)C/C=C2/C(=O)C(Cl)=C[C@@H]2C/C=C\CCCC(=O)O1`, the growth in [1] was -7.23% (active); in assay [2], -13.6% (active); in assay [3] it was -13.9% (active); in [4], -44.4% (active); in assay [5], 16%; in assay [6] it was -21.4% (active). Moreover, the growth was -44.4% (active) in [7], -82.7% (active) in [8], 32.4% in assay [9] and 19.8% in assay [10].

Turning to `CC(=O)c1c(C)[nH]c(-c2nc3ccc(N4CCN(C)CC4)cc3[nH]2)c1-c1ccc2c(c1)OCCO2`, the growth in assay [1] was 46.2%; in assay [2] it was 7.78% (active); in assay [3] it was 48.2%; in assay [4], 46.4%; in assay [5] it was 43%; in assay [6] it was 28.7%. Besides, the growth in [7] was 23%; in assay [8], 46%; in assay [9], 30.1%; in assay [10], 53%.

Turning to `CC(=O)Cc1nsc(NC(=O)c2ccoc2COc2ccccc2)n1`, the growth in assay [1] is 104%; in assay [2], 88.6%; in [3], 103%; in assay [4], 94.1%; in assay [5] it was 103%; in [6], 111%. For the same compound, the growth in [7] is 95.9%; in assay [8] it was 111%; in assay [9], 107%; in [10], 99.1%.

Consider `C=C1CC[C@@H](C(=O)OC)Cc2nc(C)ccc21`, for which the growth in assay [1] was 95.7%; in assay [2], 100%; in assay [3] it was 102%; in assay [4] it was 98.4%; in assay [5] it was 103%; in assay [6], 109%. Moreover, the growth in assay [7] was 107%; in assay [8], 119%; in assay [9], 107%; in assay [10], 98.5%.

Take `Nc1c(C(=O)Nc2cccc3ccccc23)sc2nc3c(cc12)CCCC3`: the growth was 9.22% (active) in [1]; 28.3% in assay [2]; 33.8% in [3]; 44.7% in assay [4]; 52.7% in [5]; 36.8% in assay [6]. Further, the growth is 45.4% in assay [7], 2.02% (active) in assay [8], 27.8% in [9] and 0.722% (active) in assay [10].

Regarding `COc1cccc(-c2nn(-c3ccccc3)cc2-c2ccnc(NCCCO)c2)c1`, the growth is 5.71% (active) in assay [1]; 28.3% in assay [2]; 46% in [3]; 92% in [4]; 55.1% in assay [5]; 45% in assay [6]. The growth in assay [7] was 58.8%; in assay [8], 25.9%; in [9], 35.7%; in assay [10] it was 7.32% (active).

For the compound `c1ccc2[nH]c(-c3ccc(Nc4nc(N5CCCCC5)nc(N5CCOCC5)n4)cc3)nc2c1`, the growth is 9.79% (active) in assay [1]; 2.47% (active) in [2]; 45.7% in assay [3]; 73.9% in assay [4]; 61.2% in assay [5]; 22.5% in [6]. Besides, the growth in [7] is 51.3%; in [8], 10.9%; in [9], -12.6% (active); in [10] it was 45.6%.

Consider `Cc1csc(-c2ccc3c(c2)COC3(CCCN(C)C)c2ccc(F)cc2)c1` (stereo not given), for which the growth was -3.41% (active) in assay [1]; -31.5% (active) in [2]; 39% in assay [3]; 72.1% in assay [4]; 45.9% in [5]; -22.4% (active) in assay [6]. For the same compound, the growth is 17.2% in assay [7], 58.7% in assay [8], 47.7% in assay [9] and 78.6% in [10].

On to `O=C(O[C@@H]1Cc2c(O)cc(O)cc2O[C@@H]1c1cc(O)c(O)c(O)c1)c1cc(O)c2c(c1)OCO2`, for which the growth in [1] was 72.1%; in [2], 99.8%; in [3] it was 103%; in assay [4], 97%; in assay [5] it was 99.8%; in assay [6] it was 103%. Besides, the growth is 107% in assay [7], 106% in [8], 98.1% in assay [9] and 97.5% in assay [10].

As for `C/C(=N\Nc1cc(C)c2ccccc2n1)c1ccccn1`, the growth in [1] was 1.94% (active); in [2], -24% (active); in [3], -23.3% (active); in assay [4] it was 20.6%; in assay [5] it was -8.85% (active); in assay [6], 22.3%. For the same compound, the growth in assay [7] was -26.7% (active); in assay [8], -0.251% (active); in [9], 35.6%; in assay [10], -8.13% (active).

With `CC(C)(C)n1cc(-c2ccnc(NCCCNS(=O)(=O)c3ccc(Cl)cc3)c2)c(-c2cccc(F)c2)n1`, the growth was 32.9% in [1]; 52.3% in assay [2]; 84.7% in assay [3]; 77.2% in [4]; 90% in [5]; 91.7% in [6]. In addition, the growth in assay [7] is 69.5%; in assay [8], 84.2%; in assay [9] it was 87.9%; in assay [10], 73.5%.

Turning to `Cc1ccc(-c2nn(Cc3cn(-c4cc(C)nc5ccccc45)nn3)c3ncnc(N)c23)cc1`, the growth is 61.6% in [1]; 35.6% in [2]; 62.5% in assay [3]; 57.9% in assay [4]; 51.7% in assay [5]; 56.5% in [6]. The growth is 15.5% in assay [7], 53.1% in [8], 18.2% in [9] and 59.7% in assay [10].

For `C=C1C(=O)O[C@H]2[C@H]1CC/C(COC(=O)N[C@H](Cc1c[nH]c3ccccc13)C(=O)OC)=C\CC[C@@]1(C)O[C@@H]21`, the growth in assay [1] is 3.67% (active); in [2], 2.85% (active); in [3] it was 50.5%; in [4] it was 98.6%; in [5], 61.4%; in assay [6], 96.2%. Further, the growth was 16.5% in assay [7], -21.9% (active) in [8], 81.1% in [9] and 87.2% in assay [10].

As for `COc1cc2ncnc(Nc3ccc(Oc4ccnc(C)c4)c(C)c3)c2cc1NC(=O)CC1CCSS1` (stereo not given), the growth in assay [1] is -37.6% (active); in assay [2], -18.6% (active); in assay [3], 25.4%; in [4], 45.2%; in assay [5], 6.57% (active); in assay [6], -86.9% (active). Moreover, the growth in assay [7] is 20.6%; in [8], -81.4% (active); in assay [9], -7.37% (active); in assay [10] it was 31.9%.

`CC(C)(C)c1cc(-n2c(-c3ccc(Cl)cc3)nc3cc(C(=O)Nc4ccc(Cl)cc4)ccc32)n[nH]1`: the growth in [1] is 70.3%; in assay [2], 51.1%; in [3] it was 61.6%; in assay [4], 93%; in assay [5], 56.4%; in assay [6] it was 99.8%. Also, the growth in assay [7] is 40.3%; in [8], 45.8%; in assay [9], 55.8%; in assay [10], 40.4%.

As for `Brc1ccc2c(c1)c(-c1nc(-c3c[nH]c4ncccc34)cs1)cn2CCCN1CCCCC1`, the growth in assay [1] is -47.5% (active); in assay [2], -47.9% (active); in [3], 1.18% (active); in [4] it was 32.3%; in [5], 48.4%; in assay [6], 63.1%. Also, the growth in [7] is 6.09% (active); in [8], -64.3% (active); in [9] it was 52.1%; in [10], 13.4%.

As to `Nc1ccccc1NC(=O)c1ccc(CN2CCC/C(=C\c3ccccn3)C2=O)cc1`, the growth in [1] is 14.1%; in assay [2] it was 11.8%; in [3], 26.4%; in assay [4], 20.9%; in [5], 47.6%; in assay [6], 48.2%. For the same compound, the growth in assay [7] was 21.2%; in assay [8], 27.6%; in assay [9], 36.2%; in assay [10] it was 28.7%.

Take `COC(=O)C(Cc1ccccc1)n1cc(COc2nc(Cl)nc(Nc3ccc(Cl)cc3)n2)nn1` (stereo not given): the growth in assay [1] was 66.8%; in assay [2], 72.7%; in assay [3], 96.1%; in [4], 116%; in assay [5], 104%; in assay [6], 106%. The growth was 99% in [7], 87.2% in [8], 81.6% in assay [9] and 101% in assay [10].

As for `c1ccc(C2Cc3ccccc3C2=NC2CCCCC2)cc1` (stereo not given), the growth in [1] is 91.1%; in [2], 100%; in [3], 107%; in [4], 90.8%; in [5], 102%; in assay [6], 110%. Also, the growth was 112% in assay [7], 121% in assay [8], 113% in assay [9] and 113% in assay [10].

On to `CCN1CCN(C(=O)[C@@]2(C)CC[C@]3(C)CC[C@]4(C)C(=CC(=O)[C@@H]5[C@@]6(C)CC[C@H](OC7C[C@@H](O)[C@@H](O)C(C)O7)C(C)(C)[C@@H]6CC[C@]54C)[C@@H]3C2)CC1` (stereo not given in full), for which the growth in [1] is -4.66% (active); in assay [2], -25.7% (active); in assay [3] it was 12.3%; in [4] it was 9.86% (active); in assay [5] it was 0.113% (active); in [6], 113%. For the same compound, the growth is 26.5% in assay [7], 105% in assay [8], 87.5% in assay [9] and 47% in [10].

For `N#C/C(=C\c1ccc(-c2cccc(C(F)(F)F)c2)o1)c1nc(-c2ccco2)cs1`, the growth in [1] was 99.6%; in [2], 45.8%; in assay [3], 99.8%; in assay [4] it was 60.2%; in assay [5], 16.8%; in [6] it was 112%. Besides, the growth in assay [7] was 57.5%; in [8], 100%; in assay [9] it was 102%; in assay [10], 97.1%.

Source of the values: PubChem BioAssay (NCI).
